The record followed here is PubChem BioAssay.

SMILES strings stand for the structures.

A short description of the experiment: differential killing of epithelial or mesenchymal cells, primary screen, imaging, PC-3E GFP, TEM4-18 mCherry, co-culture (AID 1345086).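 Also: cells exposed to compound for 72 h before imaging.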 The note with it: imaging cell counts, measured here: epithelial PC-3E GFP cell survival, at 1 µM.
Consider `CCC1OC(=O)[C@H](C)C(=O)[C@H](C)[C@@H](OC2O[C@H](C)C[C@H](N(C)C)[C@H]2O)[C@](C)(OC)C[C@@H](C)C(=O)[C@H](C)[C@H]2N(CCCCn3cnc(-c4cccnc4)c3)C(=O)O[C@@]12C` (stereo partly specified), for which the normalised cell number came out at 1.06.
For the compound `COC(=O)[C@H](Cc1ccccc1)NC(=O)/C(=C1\OC(=O)C(c2ccccc2)=C1O)c1ccccc1`, the normalised cell number was found to be 0.92.
The same measure for `O=C1CC(c2ccc(O)cc2)Oc2ccccc21` (stereo unspecified): 1.01; for `C[C@H]1C(=O)CCC2[C@]3(C)CC[C@@]4(C)C5CC(C)(C)CC[C@]5(C)CC[C@]4(C)C3CC[C@@]21C` (stereo partly specified): 1.06.
With `C[C@@H]1OC(O[C@H]2[C@H](O)[C@@H](O)[C@H](OC[C@H]3O[C@@H](OC(=O)[C@]45CCC(C)(C)CC4C4=CCC6[C@@]7(C)CC[C@H](OC8OC[C@H](O)[C@H](O)[C@H]8OC8O[C@@H](C)[C@H](O)[C@@H](O)[C@H]8O)[C@@](C)(CO)C7CC[C@@]6(C)[C@]4(C)CC5)[C@H](O)[C@@H](O)[C@@H]3O)O[C@@H]2CO)[C@H](O)[C@H](O)[C@H]1O` (stereo partly specified) the figure was 0.96.
With `C[C@]12CCc3occc3C1CC[C@@]13C[C@@H](CCC12)[C@@](O)(CO)C3` (stereo partly specified) the figure was 0.94.
In turn, `CC(C)CCCC(C)[C@H]1CCC2C3C(=O)C=C4C[C@@H](O)CC[C@]4(C)C3CC[C@@]21C` (stereo partly specified) came in with a normalised cell number of 0.98.
The same measure for `NC(CSSCC(N)C(=O)O)C(=O)O` (stereo unspecified): 1.24.
With `COc1ccc(-c2coc3cc(OC)ccc3c2=O)cc1` the figure was 1.34; with `O=c1c(O)c(-c2ccccc2)oc2ccc3occc3c12`, 1.22.
The compound `CO/N=C(/C(=O)NC1C(=O)N2C(C(=O)O)=C(C[N+]3(C)CCCC3)CSC12)c1csc(N)n1` (stereo unspecified) displayed a normalised cell number of 1.21.
